PubChem BioAssay (Tox21)
Results filed as inconclusive are left out. Entries that show only a call come without a potency. Values without a mark were called inactive. The source made the active and inactive calls. Unless noted, the call rests on the fitted dose curve; in most records, active means well fitted curve in the direction sought with a large enough effect in the repeat runs; inconclusive means weak or mixed curves; inactive means no such curve, though single readings can be large; an effect the other way counts as inactive or inconclusive.

Columns and labels:
[1] = qHTS assay to identify small molecule antagonists of the retinoid-related orphan receptor gamma (ROR-gamma) signaling pathway - cell viability counter screen (AID 1159520); further: nearly all actives have a fitted effect of over 50% in size; further: potency means the concentration at half of the fitted maximal effect
Procedure, shortened: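 Tet-on ROR gamma CHO cells were given compounds for 2 hr, then doxycycline hyclate at 1 uM final, and incubated 16 hr at 37 C. Viability was measured as ATP content by CellTiter-Glo luminescence.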

[2] = target: Nuclear receptor ROR-gamma (Homo sapiens) (UniProt P51449); assay: qHTS assay to identify small molecule antagonists of the retinoid-related orphan receptor gamma (ROR-gamma) signaling pathway (AID 1159521; further: nearly all actives have a fitted effect of over 50% in size; further: potency means the concentration at half of the fitted maximal effect)
Procedure, shortened: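 Test compounds were applied to Tet-on RORγ CHO cells 2 h ahead of doxycycline hyclate (1 uM final). Luciferase reporter activity was quantified by luminescence after 16 h at 37 C and 5% CO2.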

[3] = qHTS assay to identify small molecule agonists of the AP-1 signaling pathway - cell viability counter screen (AID 1159525; calls by dose curve; further: nearly all actives have a fitted effect of over 55% in size; further: potency means the concentration at half of the fitted maximal effect)
Procedure, shortened: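 AP-1-bla ME-180 cells in Opti-MEM with 0.5% dialyzed FBS, compound exposure 5 h at 37 C in 15-point titration. Viability read in the same wells as ATP content by CellTiter-Glo luminescence, normalised to tetra-n-octylammonium bromide and DMSO controls.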

[4] = qHTS assay to identify small molecule antagonists of the retinoid acid receptor (RAR) signaling pathway - cell viability counter screen (AID 1159551); further: nearly all actives have a fitted effect of over 35% in size; further: potency means the concentration at half of the fitted maximal effect
Procedure, shortened: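 C3RL4 cells were seeded overnight at 37 C, then treated with compounds plus 1 uM (final) retinol for 6 h at 37 C. Viability was read as ATP by CellTiter-Glo luminescence after 30 min at room temperature.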

[5] = qHTS assay to identify small molecule antagonists of the retinoic acid receptor (RAR) signaling pathway (AID 1159552; further: nearly all actives have a fitted effect of over 50% in size; further: potency means the concentration at half of the fitted maximal effect)
Procedure, shortened: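 Test chemicals and DMSO controls were pin-transferred onto C3RL4 cells a day after seeding; retinol (1 uM final) followed at once. Luminescent reporter output was quantified after 6 hr of co-incubation and 30 min with detection reagent.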

[6] = qHTS assay to identify small molecule agonists of the AP-1 signaling pathway (AID 1159526; calls by dose curve)
[7] = target: Retinoic acid receptor RXR-alpha (Homo sapiens) (UniProt P19793); assay: qHTS assay to identify small molecule agonists of the RXR signaling pathway (AID 1159527; calls by dose curve; further: nearly all actives have a fitted effect of over 35% in size)
Procedure, shortened: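 Using 9-cis retinoic acid as the reference agonist, chemicals were tested in HEK 293T cells […] for 16 hr; substrate loading lasted 2 hr at room temperature.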

[8] = qHTS assay to identify small molecule agonists of the RXR signaling pathway - cell viability counter screen (AID 1159529); further: nearly all actives have a fitted effect of over 50% in size; further: potency means the concentration at half of the fitted maximal effect
Procedure, shortened: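 Compounds dissolved in DMSO were pinned onto HEK 293T cells carrying a beta-lactamase reporter under RXR-alpha control and incubated 16 hr. Cytotoxicity was then quantified by CellTiter-Glo luminescence.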

[9] = qHTS assay to identify small molecule agonists of the retinoic acid receptor (RAR) signaling pathway (AID 1159553)
Procedure, shortened: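 C3RL4 cells carrying a RARE luciferase reporter were plated overnight at 37 C, then exposed to compounds in DMSO for 6 hr at 37 C and 5% CO2. Luminescence was read 30 min after luciferase reagent addition at room temperature.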

Sequence of Retinoic acid receptor RXR-alpha (Homo sapiens) (P19793 whole entry, looked up): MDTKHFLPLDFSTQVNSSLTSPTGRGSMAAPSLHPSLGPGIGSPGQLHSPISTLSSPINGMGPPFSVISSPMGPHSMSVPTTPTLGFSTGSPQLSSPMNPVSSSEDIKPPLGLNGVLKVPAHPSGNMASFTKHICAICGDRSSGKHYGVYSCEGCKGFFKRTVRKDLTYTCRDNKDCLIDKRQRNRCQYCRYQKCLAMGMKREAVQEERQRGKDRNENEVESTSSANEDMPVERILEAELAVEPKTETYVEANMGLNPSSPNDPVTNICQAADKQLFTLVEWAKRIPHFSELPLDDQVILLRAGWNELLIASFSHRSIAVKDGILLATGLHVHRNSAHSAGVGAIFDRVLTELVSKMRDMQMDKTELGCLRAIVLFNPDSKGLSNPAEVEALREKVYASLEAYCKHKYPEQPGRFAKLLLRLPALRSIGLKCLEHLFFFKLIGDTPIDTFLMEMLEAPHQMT

SMILES | Potency [1] | Potency [2] | Potency [3] | Potency [4] | Potency [5] | Potency [6] | Potency [7] | Potency [8] | Potency [9]
O=C(Nc1ccccc1)c1cc(Cl)ccc1O | 24.3 µM (active) | 12.2 µM (active) | inactive | inactive | inactive | – | – | – | –
O=C(N[C@H](CO)[C@H](O)c1ccc([N+](=O)[O-])cc1)C(Cl)Cl | inactive | inactive | – | inactive | – | inactive | inactive | inactive | inactive
Cc1cc(Br)ccc1NC(=O)CCl | 27.3 µM (active) | 19.3 µM (active) | – | inactive | – | – | – | 21.9 µM (active) | –
CN1CCN(c2ccccc2/C=C2\SCCN(c3ccc(Cl)c(Cl)c3)C2=O)CC1 | 68.6 µM (active) | 7.7 µM (active) | – | – | 48.6 µM (active) | – | – | 24.5 µM (active) | –
CO[Si](OC)(c1ccccc1)c1ccccc1 | inactive | 61.1 µM (active) | – | inactive | – | – | – | – | –
CN1CC[C@H](c2c(O)cc(O)c3c(=O)cc(-c4ccccc4Cl)oc23)[C@H](O)C1 | 0.237 µM (active) | 0.298 µM (active) | – | – | 0.0668 µM (active) | – | – | inactive | –
N#Cc1nc(Cl)c(Cl)c(Cl)c1Cl | 1.93 µM (active) | 2.73 µM (active) | – | – | – | – | – | 15.5 µM (active) | –
Cc1c[nH]c(=O)[nH]c1=O | inactive | inactive | – | inactive | inactive | inactive | – | inactive | –
C=C1CC[C@H]2O[C@]2(C)CC[C@@H]2[C@@H]1CC2(C)C | inactive | inactive | – | inactive | – | inactive | inactive | inactive | –
C=C(C)C1CCC(C)CC1O (stereo unspecified) | inactive | inactive | – | inactive | – | inactive | inactive | – | –
Nc1cc([N+](=O)[O-])ccc1Cl | inactive | inactive | – | inactive | – | inactive | inactive | inactive | –
c1ccc2c(c1)-c1ccc3ccc4cccc5cc-2c1c3c45 | inactive | inactive | inactive | inactive | – | – | – | – | –
COc1cc([C@@H]2c3cc4c(cc3[C@@H](O[C@@H]3O[C@@H]5CO[C@@H](C)O[C@H]5[C@H](O)[C@H]3O)[C@H]3COC(=O)[C@H]23)OCO4)cc(OC)c1O | inactive | 27 µM (active) | – | inactive | 67.8 µM (active) | – | – | – | –
CCCCCCCCCCCC(=O)Cl | inactive | inactive | inactive | inactive | inactive | – | – | – | –
CCCCCCCCCCCCCCCCC(C(=O)O)C(O)(CC(=O)O)C(=O)O (stereo unspecified) | inactive | inactive | – | inactive | inactive | – | – | 19 µM (active) | inactive
Nc1ccc(Cl)c([N+](=O)[O-])c1 | inactive | 38.6 µM (active) | – | inactive | inactive | – | inactive | inactive | –
CC(C)(C)C1=CC(=O)C(C(C)(C)C)=CC1=O | inactive | 10.6 µM (active) | – | inactive | – | inactive | – | – | –

SMILES | Potency [1] | Potency [2] | Potency [3] | Potency [4] | Potency [5] | Potency [6] | Potency [7] | Potency [8] | Potency [9]
CCCCCCCCCC[N+](C)(CCCCCCCCCC)CCC[Si](OC)(OC)OC | 24.3 µM (active) | 21.7 µM (active) | – | 30.6 µM (active) | 61.1 µM (active) | – | – | 21.9 µM (active) | –
CCCC(C)C=O (stereo unspecified) | inactive | inactive | – | inactive | – | inactive | inactive | inactive | –
Clc1cccc(Cl)n1 | inactive | inactive | – | inactive | – | – | inactive | inactive | –
CN(C)CCOc1ccc(/C(=C(/CCCl)c2ccccc2)c2ccccc2)cc1 | 51 µM (active) | 22.8 µM (active) | – | 51 µM (active) | 57.2 µM (active) | – | – | 18.3 µM (active) | –
C=CC(=O)O[C@H]1C[C@@H]2CC[C@@]1(C)C2(C)C | inactive | – | inactive | inactive | inactive | inactive | inactive | inactive | –
CN1CCN(CCCN2c3ccccc3Sc3ccc(Cl)cc32)CC1 | inactive | – | inactive | inactive | 26.6 µM (active) | – | – | 9.52 µM (active) | –
O=C1OC(=O)c2cc(-c3ccc4c(c3)C(=O)OC4=O)ccc21 | inactive | – | inactive | inactive | inactive | – | – | inactive | –
CN1CCN(CCCN2c3ccccc3Sc3ccc(C(F)(F)F)cc32)CC1 | inactive | – | inactive | inactive | 23.7 µM (active) | – | – | 21.3 µM (active) | –
Cc1ccc(Cl)c(N)c1Cl | inactive | – | inactive | inactive | – | – | – | 49 µM (active) | –
CCOC(=O)OC(=O)OCC | inactive | – | inactive | inactive | inactive | inactive | inactive | inactive | –
CSc1nnc(C(C)(C)C)c(=O)[nH]1 | inactive | – | inactive | inactive | – | inactive | inactive | inactive | –
Cc1cc(F)ccc1-c1cc(N2CC[C@@H](O)[C@H]2CO)ncc1N(C)C(=O)C(C)(C)c1cc(C(F)(F)F)cc(C(F)(F)F)c1 | 53.6 µM (active) | – | 17.1 µM (active) | inactive | 42.6 µM (active) | – | – | 17.1 µM (active) | –
O=C1CCC/C=C\CCCCCCCCCC1 | inactive | inactive | – | inactive | inactive | – | – | – | –
COc1ccc(OC)c(N=Nc2c(O)ccc3ccccc23)c1 | 30.6 µM (active) | inactive | – | 17.2 µM (active) | inactive | – | – | – | –
O=[N+]([O-])c1ccc(O)c2ncccc12 | 23.7 µM (active) | 29.8 µM (active) | – | inactive | inactive | – | – | – | –
C=CCc1cc(S(=O)(=O)c2ccc(O)c(CC=C)c2)ccc1O | inactive | – | inactive | inactive | 54.5 µM (active) | – | – | inactive | inactive
CCN(CC)c1ccc(C=O)c(O)c1 | inactive | – | inactive | inactive | inactive | inactive | inactive | – | –
